# Source: the supplement of paper PMC13380429
# Tested on: Vero E6 infected with SARS-CoV-2
# Assay: SARS-CoV-2 infection rate relative to infected DMSO; higher = more infection, active = 60 or less
# Conditions: 24 h
row,Compound,SARS-CoV-2 infection rate
1,O=C(Nc1nc2cccc(-c3ccc(CN4CCS(=O)(=O)CC4)cc3)n2n1)C1CC1 [filgotinib] (10 µM),97% (inactive)
2,CC(C)NCC(O)c1ccccc1Cl (centres undefined) [clorprenaline] (10 µM),96.5% (inactive)
3,CCCCCCCCCCCCC/C=C/[C@@H](O)[C@@H](N)CO[P@](=O)(O)OCC[N+](C)(C)C [sphingosylphosphorylcholine] (10 µM),112% (inactive)
4,Nc1ccc(/N=N/c2ccccc2)c(N)n1 [phenazopyridine] (10 µM),87.5% (inactive)
5,Clc1ccc(COC(Cn2ccnc2)c2ccc(Cl)cc2Cl)c(Cl)c1 (centres undefined) [miconazole] (10 µM),118% (inactive)
6,N[C@@H]1CCCCN(c2c(F)cc3c(=O)c(C(=O)O)cn(C4CC4)c3c2Cl)C1 [besifloxacin] (10 µM),110% (inactive)
7,O=C1c2ccccc2CCC1CNCCc1ccc(O)cc1 (centres undefined) (10 µM),106% (inactive)
8,CN(CCOc1ccc(-c2ccc3c(c2)OCO3)cc1C(C)(C)C)CC(=O)O (10 µM),102% (inactive)
9,O=C1N=C2SCCN2C(=O)C1Cc1ccc(Cl)cc1 (centres undefined) [nuclomedone] (10 µM),99% (inactive)
10,CCC(=O)N[C@@H]1Cc2ccccc2[C@H](c2ccccc2)C1 (10 µM),110% (inactive)
11,CCOC(=O)CCNc1cc(N2CCc3ccccc3CC2)nc(-c2ccccn2)n1 (0.833333 µM),116% (inactive)
12,O=C1CS[C@@H](c2ccccc2Cl)c2cc(Cl)ccc2N1 (racemic) (10 µM),89% (inactive)
13,O=c1ccc2cc3ccoc3cc2o1 [psoralen] (10 µM),108% (inactive)
14,"CCS(=O)(=O)N(C)[C@H]1c2cc(C#N)ccc2OC(C)(C)[C@@H]1O [chromanol-293B-(-)-[3R,4S]] (10 µM)",104% (inactive)
15,O=C1OC(c2ccc(O)cc2)(c2ccc(O)cc2)c2ccccc21 [phenolphthalein] (10 µM),110% (inactive)
16,CO[C@H]1C[C@@H]2CC[C@@H](C)[C@@](O)(O2)C(=O)C(=O)N2CCCC[C@H]2C(=O)O[C@H]([C@H](C)C[C@@H]2CC[C@@H](O)[C@H](OC)C2)CC(=O)[C@H](C)/C=C(\C)[C@@H](O)[C@@H](OC)C(=O)[C@H](C)C[C@H](C)/C=C/C=C/C=C/1C [sirolimus] (10 µM),104% (inactive)
17,NCC(O)c1ccc(O)cc1 (centres undefined) [octopamine] (10 µM),114% (inactive)
18,COc1cc2c(NC3CCN(CC4CCCCC4)CC3)nc(N3CCCN(C(C)C)CC3)nc2cc1OCCCN1CCCCC1 (0.833333 µM),92% (inactive)
19,CC(=O)NCCC(=O)N[C@@H](Cc1c[nH]cn1)C(=O)O [N-acetylcarnosine] (10 µM),116% (inactive)
20,NC(=O)C[S+]([O-])C(c1ccccc1)c1ccccc1 (centres undefined) (10 µM),106% (inactive)

row,Compound,SARS-CoV-2 infection rate
1,O=[N+]([O-])c1ccccc1S(=O)(=O)NCC1CCC(CNC[C@H]2CCc3ccccc3C2)CC1 (some centres undefined) (0.833333 µM),97.5% (inactive)
2,CCNC(=O)/C=C/c1cccc(Br)c1 [cinromide] (10 µM),96% (inactive)
3,CC1(C)S[C@@H]2[C@H](N3C(=O)[C@@H](c4ccccc4)NC3(C)C)C(=O)N2[C@H]1C(=O)O [hetacillin] (10 µM),96.5% (inactive)
4,CN1CCC[C@@H]1Cc1c[nH]c2ccc(CCS(=O)(=O)c3ccccc3)cc12 [eletriptan] (10 µM),102% (inactive)
5,O=C(O)CCCCCCNC1c2ccccc2CCc2ccccc21 [amineptine] (10 µM),105% (inactive)
6,Cc1nc2sccn2c(=O)c1CCN1CCC(=C(c2ccccc2)c2ccc(F)cc2)CC1 (10 µM),81.5% (inactive)
7,C=C1/C(=C\C=C2/CCC[C@]3(C)[C@@H]([C@H](C)CC[C@@H](O)C(C)C)CC[C@@H]23)C[C@@H](O)C[C@@H]1O [tacalcitol] (10 µM),120% (inactive)
8,C[C@H](c1ccc2ccc(OC3CCC(C(F)(F)F)CC3)c(C(F)(F)F)c2c1)N1C2CCC1CC(C(=O)O)C2 (some centres undefined) [autotaxin-modulator-1] (10 µM),91% (inactive)
9,O=C(NOCC(O)CO)c1cc(Br)c(F)c(F)c1Nc1ccc(I)cc1F (centres undefined) (0.833333 µM),112% (inactive)
10,O=c1ncn2nc(Sc3ccc(F)cc3F)ccc2c1-c1c(Cl)cccc1Cl (10 µM),108% (inactive)
11,O=C(O)c1ccccc1C(=O)Nc1ccc(-c2ccccc2)cc1 [kartogenin] (10 µM),97.5% (inactive)
12,c1cc2c(cc1C1CCCCC1)c1c3n2CCNC3CCC1 (centres undefined) [tetrindole] (0.833333 µM),108% (inactive)
13,CSCC[C@H](NC(=O)[C@H](Cc1ccccc1)NC(=O)CNC(=O)CNC(=O)[C@@H](N)Cc1ccc(O)cc1)C(=O)O [metenkephalin] (10 µM),91% (inactive)
14,CC#C[C@@H](CC(=O)O)c1ccc(OCc2cccc(-c3ccc(C(F)(F)F)cc3)c2)cc1 (10 µM),108% (inactive)
15,CNC(=O)c1c(C)oc2cc(Oc3ncnc4cc(OC)c(OC)cc34)ccc12 [fruquintinib] (10 µM),110% (inactive)
16,C[C@]12N[C@H](Cc3ccccc31)c1ccccc12 [dizocilpine-(-)] (10 µM),106% (inactive)
17,COC(=O)Nc1nc2cc(C(=O)c3cccs3)ccc2[nH]1 [nocodazole] (0.833333 µM),104% (inactive)
18,Cn1c(=O)c2c(ncn2C)n(C)c1=O [caffeine] (10 µM),113% (inactive)
19,Cc1c(N(C)CS(=O)(=O)O)c(=O)n(-c2ccccc2)n1C [metamizole] (10 µM),93.5% (inactive)
